# Compounds with a hit are over-represented: about 6.1% of the library has one in this group of screens.
# D1 agonist: activates the human D1 dopamine receptor | P21728 | HEK293 T-REx D1 cells, calcium flux, agonist mode | activation, % at 2 µM | actives 1% (n = 360,000) | AID 504660; in the data active = activation above about 30%; note: 0% is about no effect
# Target sequence (P21728 whole entry, looked up): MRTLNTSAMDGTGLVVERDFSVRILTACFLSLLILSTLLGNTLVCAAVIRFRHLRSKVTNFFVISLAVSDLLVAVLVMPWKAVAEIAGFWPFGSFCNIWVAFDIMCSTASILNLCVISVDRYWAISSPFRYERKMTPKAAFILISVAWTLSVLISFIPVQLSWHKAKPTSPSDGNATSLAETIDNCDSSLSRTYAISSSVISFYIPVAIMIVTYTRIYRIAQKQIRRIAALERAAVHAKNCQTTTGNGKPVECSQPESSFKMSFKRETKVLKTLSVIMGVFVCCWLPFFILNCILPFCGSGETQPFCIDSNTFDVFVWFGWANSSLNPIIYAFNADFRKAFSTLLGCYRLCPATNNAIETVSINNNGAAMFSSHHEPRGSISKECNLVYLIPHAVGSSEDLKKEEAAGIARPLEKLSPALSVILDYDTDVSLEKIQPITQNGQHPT
#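 Agonism was scored from calcium flux recorded over 180 s (1 read/s) after pintool compound addition, following a 10-cycle baseline. Cells were inducible force-coupled HEK293 TREx D1, plated overnight at 30 C and loaded with no-wash calcium dye.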
# D1 PAM: enhances dopamine response at the human D1 receptor. P21728. HEK293 TREx D1 cells, calcium flux, dopamine EC20 potentiation. potentiation, % at 10 µM. actives 0.036% (n = 360,000). AID 504651; in the data active = potentiation above about 30%; note: 0% is about no effect
# DRD3 agonist: D3 dopamine receptor (human) agonism | P35462 | D3R DiscoveRx beta-arrestin cells, luminescence, 90 min | max activation, % | actives 0.58% (n = 410,000); in the data active = max activation above about 30%; note: 0% is about no effect
#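 Agonist mode: compounds and dopamine controls were applied to plated cells for 90 min at 37 degrees C after an overnight attachment at 1500 cells/well. Luminescent read-out followed 30 - 60 minutes at room temperature with DiscoveRx detection reagent.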
# DRD3 antagonist: antagonists of human D3 dopamine receptor; actives 2.5% (n = 360,000); P35462; AID 652054; max response, negative = inhibition, %; D3R cells, DiscoveRx beta-arrestin luminescence, antagonist mode; stronger effect = lower value; in the data active = max response below about -50%; note: % is set by controls: 0 for no effect and ±100 for the full control effect
#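 Cells expressing the human receptor were seeded at 1500 cells/well, incubated overnight at 37 degrees C in 5% CO2, then exposed to library compounds with dopamine controls for 90 minutes at 37 degrees C before luminescent detection.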
# D1 antagonist: blocks dopamine activation of the human D1 receptor | activity change, negative = inhibition, % at 10 µM | actives 3.2% (n = 360,000) | HEK293 TREx D1 cells, calcium flux, dopamine EC80; stronger effect = lower value | P21728; in the data active = activity change below about -30%; note: % is set by controls: 0 for no effect and ±100 for the full control effect
#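 Tetracycline-induced HEK293 Trex D1 cells, force-coupled to calcium, dye-loaded; compounds added and read 180 s, then EC80 dopamine added and calcium flux tracked kinetically another 180 s.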
# Active calls of the source: *; ? = inconclusive; . = no result given; ! = not confirmed by another sample.
SMILES,D1 agonist,D1 PAM,DRD3 agonist,DRD3 antagonist,D1 antagonist
O=C(N/N=C/c1ccc(N2CCOCC2)cc1)c1ccc(O)cc1,2,-5,-6,0,-55*
CCOC(=O)C1(Cc2ccccc2)CCN(Cc2cnn(-c3ccccc3)c2)CC1,1,-6,-9,-63*,4
O=C(Cn1[nH]c(=O)c2ccccc2c1=O)NC1CCN(Cc2ccccc2)CC1,3,4,-8,-72*,13
CCCCCCCCCOC(=O)C(CC(=O)O)N1CCOCC1 (stereo not given),3,0,8,-52*,-2
O=C(Nn1c(O)c(C=C2N=c3ccccc3=N2)sc1=S)c1cccc(Cl)c1,1,-3,-22,-53*,-13
NCCSc1c(-c2ccc(Cl)cc2)[nH]c2ccccc12,26,-8,-1,23,2
Cn1ccsc1=NC(=O)c1cccc(OC(F)F)c1,1,0,-5,-6,4
CC(=O)Nc1ccc(Nc2c3c4c(cccc4n(C)c2=O)C(=O)c2ccccc2-3)cc1,13,15,-6,8,18
CC(C)Cn1c(N)c(C(=O)COC(=O)/C=C/c2cccs2)c(=O)n(C)c1=O,15,3,33*,1,-8
C/C=C(\C)C(=O)Nc1cccc(C2=NOC3(C2)C[C@H](C(N)=O)N(C(=O)CC#N)C3)c1 (stereo not given in full),2,-5,1,55,-48*
Cc1ccc2sc(N(CCCN(C)C)C(=O)c3ccc(S(=O)(=O)N(C)Cc4ccccc4)cc3)nc2c1C,11,-3,-10,?,3
O=C1Nc2ccccc2S/C1=C/c1cccs1,5,-5,1,0,-8
Cc1ccc(-n2c(-c3cc(-c4ccco4)[nH]n3)n[nH]c2=S)c(Br)c1,0,-2,12,-4,-1
CNS(=O)(=O)c1cn(CC(=O)Nc2ccc(C(C)=O)cc2)cc1S(=O)(=O)NC,1,-1,-6,.,-5
COc1ccc(-n2ncc(C(=O)N3CCN(Cc4ccccc4)CC3)c2C2CCN(C(=O)OC(C)(C)C)CC2)cc1,1,0,2,.,0
Cc1cccc(NC(=O)CSc2nnc3scc(-c4ccccc4)n23)c1,0,-3,2,.,-2
Nc1nc2ccc(Oc3ccccc3)cc2s1,1,-1,-10,6,17
Cc1ccc2sc(N(CCCN(C)C)C(=O)CN3C(=O)c4ccccc4C3=O)nc2c1C,46*,-2,-17,-12,-24
COc1cccc(NC2=NCCCCC2)c1,1,3,13,3,14
CC(C)CCNC(=O)c1ccc2c(c1)N(C)C(=O)c1ccccc1S2,4,-6,-14,-72*,16
COc1ccc(COCC(O)CN2CCOCC2)cc1OC (stereo not given),1,3,2,37,17
CC(C)N1C(=O)S/C(=C/c2ccc3c(c2)n(C)c(=O)n3C)C1=O,-1,-3,15,34,2
COC(=O)N/N=C/c1cccc([N+](=O)[O-])c1,1,2,-11,-27,9
CN1CCC(NC(=O)c2cc(-c3cccc(Br)c3)nc3ccccc23)CC1,38*,-10,0,-28,-35*
O=C(C1=C(O)C(=O)N(CCN2CCOCC2)C1c1ccccc1)c1cccs1 (stereo not given),.,.,-1,-52*,.
SMILES,D1 agonist,D1 PAM,DRD3 agonist,DRD3 antagonist,D1 antagonist
CCCCOc1ccccc1C(=O)Nc1nonc1-c1ccccc1,18,0,35*,.,-6
CC(=O)N(C1=C(Cl)C(=O)c2ccccc2C1=O)C1CCCCC1,1,-15,-41,-85*,-35*
CCc1ccc(C(=O)c2cn(CC(=O)Nc3cccc(OC)c3)c3ccc(OC)cc3c2=O)cc1,7,1,-12,.,16
COc1cc(/C=N/NC(N)=S)cc(Br)c1OCc1ccccc1F,20,0,-7,-51*,11
CN(C)CCOc1ccc(/C(=C(/CCCl)c2ccccc2)c2ccccc2)cc1,.,.,-85,-91*,.
CCOC(=O)C1CCCN(Cc2cn3c(-c4ccc(Br)cc4)nnc3s2)C1 (stereo not given),1,-5,-16,.,24
O=C(Nc1nc(-c2ccc3c(c2)OCCO3)cs1)C1CCCC1,2,1,9,-5,-27
CCCCC1=C([O-])C2N=CC=CC2=[N+](c2ccccn2)C1=O (stereo not given),1,-3,2,-18,3
CO/N=C\CC(=O)Nc1ccc(Cl)c(Cl)c1,6,-6,-2,2,-30*
COC(=O)C1=CN(Cc2ccc(OC)cc2)C=C(C(=O)OC)C1c1cc(OC)c(OC)c(OC)c1,6,0,-6,-3,2
COCCn1c(C)cc(C(=O)CSc2nnnn2C2CCCC2)c1C,4,.,-4,8,38
Cc1cnc2c(c1SCC(=O)NCc1ccccc1Cl)c(=O)n(C)c(=O)n2C,-3,0,-14,.,.
CCOc1ccc(NC(=O)c2c(Nc3ccc(OC)cc3OC)sc(C(=O)c3ccc(Cl)cc3)c2N)cc1,49*,-1,-3,.,-25
CCC(NC(C)C)C(O)c1ccc(O)c(O)c1 (stereo not given),3,5,34*!,30,-23
Cc1ccc(OC(=O)C(F)(F)F)c2c1NCCC2,0,34*,0,1,-22
Cc1ccc(COCCN2CCN(S(=O)(=O)c3ccccc3)CCC2=O)cc1,1,-6,7,9,-41*
CCOC(=O)C1CCCN(CC(=O)Nc2cc(C)cc(C)c2)C1 (stereo not given),3,-3,4,-21,-40*
Cc1ccc(-n2c(Cc3cccn3C)nnc2SCC(=O)Nc2ccc3c(c2)OCO3)cc1,1,-2,79*,50,2
Cc1ccc(C2=NN(C(=O)CCl)C(c3ccco3)C2)o1 (stereo not given),-1,-5,-15,-9,6
CCOC(=O)c1c(NC(=S)NNS(=O)(=O)c2ccc(Br)cc2)sc2c1CCCCC2,11,-7,2,12,-33*
CC(=O)c1ccc(NC(=O)Nc2ccc(Br)cc2C)cc1,21,-11,-6,1,-35*
Cc1ccc(C)c(CSC2=NC(C)(C)Nc3ccccc32)c1,0,-10,9,.,-83*
O=S(=O)(CCNCc1ccccc1)NC1CCCCC1,.,.,-41,-50*,.
Fc1ccc(NC(=S)NCCc2ccc(Cl)cc2)cc1,17,-14,-4,-14,-10
COc1ccccc1N(CC(=O)NCCSCc1ccccc1)S(C)(=O)=O,1,-3,2,8,-16

# High-throughput results (PubChem BioAssay)
